Source: PubChem (National Center for Advancing Translational Sciences (NCATS))
Most compounds without a hit are left out; they make up all but 10% or so of the library.
Six1-Eya2 blk – blocks human Six1 binding to Eya2; AlphaScreen GST-Six1/His-Eya2 binding, biochemical; active compounds read low; AID 651725; activity change, % (test concentration not listed); 360,000 tested, 0.56% active; in the data active means activity change below about -65%; inconclusive means mostly about -30% to -63%
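GST-Six1 + His-Eya2 (5X stock: 250/500 nM); Tris pH 8.0, 300 mM NaCl, 0.05% BSA, 0.02% Tween 20; GSH donor/Ni acceptor beads; 1 h 37 °C dark; AlphaScreen readout.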
JMJD2A Tudor inh – JMJD2A Tudor domain (human) inhibition. 390,000 tested, 4.4% active. Potency, µM (doses to about 114 µM), most hits filed as inhibitors. AlphaScreen JMJD2A-Tudor / H3K4me3 peptide binding. AID 504339. O75164; further: nearly all actives have a fitted effect of over 50% in size
G9a block – G9a (human) methyltransferase inhibition; G9a H3K9 monomethylation, AlphaScreen, 2 h; Potency, µM (titrated, usually from 102 µM), actives largely listed as inhibitors; 350,000 tested, 8.8% active; further: nearly all actives have a fitted effect of over 75% in size
Target sequence (Q96KQ7 913-1193 limits assumed): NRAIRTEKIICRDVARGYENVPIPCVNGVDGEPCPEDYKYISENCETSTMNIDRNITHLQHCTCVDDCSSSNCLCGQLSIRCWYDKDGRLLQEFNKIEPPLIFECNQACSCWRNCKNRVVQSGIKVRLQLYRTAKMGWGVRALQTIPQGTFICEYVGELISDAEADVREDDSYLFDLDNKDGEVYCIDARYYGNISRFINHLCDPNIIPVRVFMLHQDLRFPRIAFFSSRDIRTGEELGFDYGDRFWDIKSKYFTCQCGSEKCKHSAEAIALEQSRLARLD
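Methyltransferase reactions run at room temperature for 2 h (20 nM enzyme, 500 nM biotin-H3K9 peptide, 20 uM SAM) after a 15 min compound preincubation; product detected by AlphaScreen beads and anti-H3K9me1 antibody.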
HP1b chromo inh – HP1-beta chromodomain-methylated histone interaction inhibition; P83916; AlphaScreen HP1-beta / biotin-H3K9me3 peptide binding; Potency, µM (titrated, usually from 114 µM), usual class: inhibitors; 390,000 tested, 0.56% active; further: nearly all actives have a fitted effect of over 70% in size
Target sequence (P83916 whole entry, looked up): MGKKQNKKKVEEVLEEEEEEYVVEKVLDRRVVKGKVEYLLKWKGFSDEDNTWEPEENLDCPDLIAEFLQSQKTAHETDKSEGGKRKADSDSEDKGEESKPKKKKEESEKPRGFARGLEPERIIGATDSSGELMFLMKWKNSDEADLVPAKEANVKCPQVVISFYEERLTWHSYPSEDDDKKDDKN
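HP1-beta protein (50 nM final) preincubated 30 min at room temperature with biotinylated H3(1-18)K9me3 peptide (50 nM) in PBS pH 7.4, 0.01% Tween-20, then compound added for 30 min. AlphaScreen streptavidin donor/nickel chelate acceptor beads (10 ug/mL final), 30 min dark, luminescence read.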
CtBP-E1A inh – blocks the CtBP interaction with E1A; activity change, % (test concentration not listed); AlphaScreen GST-E1A/His-CtBP binding, 1536-well; active compounds read low; 340,000 tested, 0.49% active; in the data active means activity change below about -65%; inconclusive means mostly about -30% to -63%
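In 5 uL wells, 23 nL compound meets equimolar GST-E1A and His-CtBP (5X stock 125 nM each) for 2 h, 37 °C. Beads (5X, 50 ug/mL) then 1 h, 37 °C, dark.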
BAZ2B block – BAZ2B (human) inhibition | 360,000 tested, 4.4% active | AlphaScreen BAZ2B-H3K14Ac peptide displacement | Potency, µM (doses to about 114 µM), usual class: inhibitors | Q9UIF8; further: nearly all actives have a fitted effect of over 60% in size
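AlphaScreen luminescence quantifies BAZ2B engagement of H3K14Ac peptide; the protein and biotinylated peptide are both at 50 nM final, buffer PBS pH 7.4 with 0.01% Tween-20, all steps at room temperature.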
Large screens that a line does not name were inactive; ! = not confirmed by another sample. Unless noted, the call rests on the fitted dose curve; in most records, active means well fitted inhibition curve with a large enough effect; inconclusive means small, poorly fitted or top-dose-only effect; inactive means no such curve, though single readings can be large or run the other way.

CC1(C)CC(=O)C(C(c2cccnc2)C2C(=O)CC(C)(C)CC2=O)C(=O)C1	G9a block 50.1µM
C=CCn1c(C)csc1=Nc1ccc(C(C)=O)cc1	G9a block inconclusive, BAZ2B block 44.7µM (no result: CtBP-E1A inh)
O=C(CNc1cccc2ccccc12)N/N=C/c1ccc([N+](=O)[O-])cc1	G9a block 8.91µM
CN(C)c1ccc(CNC(=O)C2COc3ccccc3C2)cc1 (stereo not given)	G9a block inconclusive (no result: Six1-Eya2 blk, CtBP-E1A inh)
O=C(c1ccc(Cl)cc1)[C@@H]1[C@@H]2C(=O)N(c3ccccc3)C(=O)[C@@H]2C2c3ccccc3C=NN21 (stereo not given in full)	G9a block 20µM
COc1cc(C(O)c2nc(-c3ccccc3)cs2)ccc1F (stereo not given)	none (no result: JMJD2A Tudor inh, G9a block, HP1b chromo inh, BAZ2B block)
O=C(c1ccc2c3c(cccc13)CC2)C1CCCN(Cc2ccc(OCCO)cc2)C1 (stereo not given)	Six1-Eya2 blk inconclusive, BAZ2B block inconclusive (no result: G9a block, CtBP-E1A inh)
CC1CCCN(CCOc2ccc(Br)cc2)C1 (stereo not given)	JMJD2A Tudor inh 20µM, G9a block 10µM, BAZ2B block inconclusive
Cc1onc(-c2c(F)cccc2Cl)c1C(=O)N[C@H]1C(=O)N2[C@H]1SC(C)(C)[C@H]2C(=O)O	none (no result: Six1-Eya2 blk, JMJD2A Tudor inh, HP1b chromo inh, CtBP-E1A inh, BAZ2B block)
Cc1ccc2cc(C(c3nnnn3C(C)(C)C)N3CCCCCC3)c(=O)[nH]c2c1 (stereo not given)	G9a block 7.9µM
CCOc1ccc(C(=O)C2CCN(C(=O)c3ccccc3C(=O)O)CC2)cc1	none
COc1ccc(S(=O)(=O)NCCc2ccco2)cc1OC	none (no result: CtBP-E1A inh)
O=C(C[n+]1cccc(CNC(=O)c2ccc(OC(F)F)cc2)c1)Nc1ccc(F)cc1	none
CCOc1ccccc1C(=O)Nc1cnn(Cc2ccc(F)cc2)c1	none
Clc1cccc(N/N=C/c2ccc(N3CCOCC3)cc2)c1	JMJD2A Tudor inh inconclusive, G9a block 32µM
CCCCCC1NC(=O)NC1CCCCCC(=O)O (stereo not given)	none
CC(C)c1ccc(OCC(O)CN2CCN(c3ccc(F)cc3)CC2)cc1 (stereo not given)	JMJD2A Tudor inh 79µM, G9a block 10µM (no result: Six1-Eya2 blk, CtBP-E1A inh)
CCCCN(CCCNC(=O)c1c(C)cc(=O)oc1C)c1ccccc1	JMJD2A Tudor inh 50.1µM, G9a block 50.1µM, HP1b chromo inh inconclusive, BAZ2B block 44.7µM
Cn1c(C(=O)NCCN2CCN(c3ccccc3F)CC2)cc2c(=O)n(C)c3ccccc3c21	G9a block 45µM
CCN(CC)CCOc1ccc(/C(=C(/Cl)c2ccccc2)c2ccccc2)cc1	JMJD2A Tudor inh 56µM, HP1b chromo inh inconclusive, CtBP-E1A inh inconclusive, BAZ2B block inconclusive (no result: G9a block)
Cc1cc(C(C2C(=O)CC(C)(C)CC2=O)C2C(=O)CC(C)(C)CC2=O)cc(C)c1OC(F)F	G9a block 31.6µM
NOCC(=O)O	JMJD2A Tudor inh 22µM, G9a block 6µM!, BAZ2B block inconclusive
CCCOc1ccc(C2C3=C(Nc4nc(N)[nH]c(=O)c42)c2ccccc2C3=O)cc1 (stereo not given)	Six1-Eya2 blk inconclusive (no result: CtBP-E1A inh)
COc1ccc(Nc2nc(C(=O)N3CCc4ccccc4C3)cs2)cc1	JMJD2A Tudor inh 44.7µM, HP1b chromo inh inconclusive, BAZ2B block inconclusive (no result: G9a block)
COc1ccc(CNC(=O)c2ccc3nc(CCc4ccccc4)oc3c2)cc1OC	none (no result: Six1-Eya2 blk, CtBP-E1A inh)
CCNC(=O)CSc1nnc(-c2ccccc2)n1-c1ccc(OCC)cc1	G9a block 50µM, BAZ2B block inconclusive
CNC(=S)N(CCc1c(C)[nH]c2ccc(C)cc12)Cc1cccnc1	G9a block 79µM, BAZ2B block inconclusive
Cc1ccc(-c2ccc(C(=O)O)[nH]2)cc1	none
CC(C)CC(N)c1csc(Nc2ccc(C(F)(F)F)cn2)n1 (stereo not given)	CtBP-E1A inh inconclusive (no result: JMJD2A Tudor inh, G9a block, HP1b chromo inh, BAZ2B block)
Cc1cccc(OC(=O)c2cc(-c3ccc(Cl)cc3)on2)c1C	none (no result: Six1-Eya2 blk, CtBP-E1A inh)
CC1CCCN(C(=O)c2sc3cc([N+](=O)[O-])ccc3c2Cl)C1 (stereo not given)	JMJD2A Tudor inh inconclusive, HP1b chromo inh inconclusive, BAZ2B block 50.1µM
CCN(CC(=O)Nc1cc(Cl)ccc1C)C(=O)c1ccc2c(=O)n3c(nc2c1)CCC3	Six1-Eya2 blk inconclusive, CtBP-E1A inh inconclusive
Oc1ccccc1Nc1nc(NCc2ccco2)c2ccccc2n1	JMJD2A Tudor inh inconclusive, G9a block 50µM, BAZ2B block 45µM
CSc1ccc(Cc2ccc(Cl)cc2Cl)nn1	none
COc1ccc(Oc2c(O)c3ccccc3n(C)c2=O)cc1	G9a block 45µM (no result: CtBP-E1A inh)
C[C@@H](O)CNC(C)(C)CC(=O)N[C@@H]1CCc2ccccc2N(Cc2ccc(-c3ccccc3-c3nn[nH]n3)cc2)C1=O	none (no result: Six1-Eya2 blk, JMJD2A Tudor inh, HP1b chromo inh, CtBP-E1A inh, BAZ2B block)
CC(=O)C1=C(Nc2ccc(C)cc2)CC(C)(O)C(C(C)=O)C1c1ccco1 (stereo not given)	BAZ2B block 79µM
CC(C)C(=O)Nc1cccc(NC(=S)NC(=O)c2ccc(Cl)cc2)c1	none
CCOC(=O)c1cnc(NCc2ccccc2OC)c2ccccc12	none (no result: Six1-Eya2 blk, CtBP-E1A inh)
CC1CCCC(NC(=O)COC(=O)Cc2cn3ccsc3n2)C1C (stereo not given)	G9a block 50µM
O=C(Nc1ccc2c(c1)OCO2)c1cc(C2CCCCN2C(=O)c2ccccc2)on1 (stereo not given)	none (no result: JMJD2A Tudor inh, G9a block, HP1b chromo inh, BAZ2B block)
COc1cc2[nH]c(=S)n(C3CC3)c(=O)c2cc1OC	G9a block 17.8µM
CCOC(=O)CC1C(=O)NCCN1c1nc2ccc(C)cn2c(=O)c1/C=C1\SC(=S)N(CC(C)C)C1=O (stereo not given)	G9a block inconclusive, BAZ2B block 79µM
Cc1ccsc1C(C(=O)NC(C)(C)C)N(Cc1ccco1)C(=O)c1csnn1 (stereo not given)	none
O=S(=O)(NCc1ccc(F)cc1)c1ccc2[nH]c3c(c2c1)CCCCC3	JMJD2A Tudor inh 45µM, G9a block 8.9µM, HP1b chromo inh inconclusive (no result: Six1-Eya2 blk, CtBP-E1A inh)
O=C(Nc1nnc(SCCC2OCCO2)s1)C1CC(=O)N(c2ccc(F)cc2)C1 (stereo not given)	G9a block 40µM, BAZ2B block inconclusive
